Assay outcomes deposited in PubChem BioAssay by Johns Hopkins Ion Channel Center.
A selection: hits, their analogues and other compounds. The true share with any hit is near 1.6%.
KCNQ2 inh – rat KCNQ2 potassium channel inhibitors, primary screen, cell-based, CHO-K1, FluxOR thallium flux, B-score. actives 1.1% (n = 310,000). B-score at 10 µM. Potassium voltage-gated channel subfamily KQT member 2 (Rattus norvegicus), O88943. 20 min; hits give low values;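 active means fluorescence ratio B-score at most minus 3 library SDs, with starting brightness B-score within 2 library SDs, cut at about -5.5 in these data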
KCNQ2 pot – potentiators of rat KCNQ2 potassium channel; AID 2239, 2010; B-score at 10 µM; actives 0.54% (n = 310,000); CHO-K1 KCNQ2, FluxOR thallium flux fluorescence; hits give high values; Potassium voltage-gated channel subfamily KQT member 2 (Rattus norvegicus), O88943;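 active means fluorescence ratio B-score at least 3 SD of library B-scores, with initial fluorescence B-score within 3 of them, cut at about 5.3 in these data; same plate scores as AID 2156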;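 further: B-score of peak minus minimum over baseline fluorescence ratio after K+ and Tl+ stimulus; positive B-score means potentiation of KCNQ2 with more thallium influx and brighter signal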
Kir21 confirm – mouse Kir2.1 channel blockers, retest, confirmation, cell-based, FluxOR thallium flux, duplicate; shares compounds with KCNQ2 pot; Kir2.1-expressing cells, FluxOR thallium flux fluorescence; hits give low values; Tl flux remaining, % of negative control (hits give low values), % at 10 µM; actives 41% (n = 2,300);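 active means Primary-screen hit whose thallium flux fell at least 3 control SD below untreated wells in both duplicates, with normal baseline fluorescence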;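 further: 0% = blank wells without stimulus and 100% = stimulated no-compound controls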
Target sequence (P35561 whole entry, looked up): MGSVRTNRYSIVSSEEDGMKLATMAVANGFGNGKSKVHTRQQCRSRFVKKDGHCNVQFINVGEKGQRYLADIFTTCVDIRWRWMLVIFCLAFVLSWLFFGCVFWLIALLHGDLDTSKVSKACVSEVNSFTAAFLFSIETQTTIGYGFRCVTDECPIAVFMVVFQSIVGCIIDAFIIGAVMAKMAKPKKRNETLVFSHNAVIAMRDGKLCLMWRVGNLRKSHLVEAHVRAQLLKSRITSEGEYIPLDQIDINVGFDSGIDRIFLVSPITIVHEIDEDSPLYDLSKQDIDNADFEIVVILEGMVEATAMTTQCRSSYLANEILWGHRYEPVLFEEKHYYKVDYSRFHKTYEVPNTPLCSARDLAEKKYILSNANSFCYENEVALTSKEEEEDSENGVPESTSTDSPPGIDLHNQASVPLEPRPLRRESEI
HEK293 Tl flux – counter-screen for Kir2.1 inhibitors: effect in parental HEK293 cells; shares compounds with KCNQ2 pot; FluxOR thallium flux fluorescence; 0% = unstimulated blank wells; FluxOR signal as % of negative control (100 = no effect), % at 10 µM; actives 19% (n = 2,300); AID 2105;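 active means dye signal at least 3 control SD above or below untreated wells in both duplicates, raw fluorescence within 3, either direction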;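 further: percent is based on the flux ratio of peak minus minimum fluorescence over baseline F0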
CHO-K1 ctr – nonspecific thallium flux increase in parental CHO-K1, confirmation, counter-screen for KCNQ2 potentiator project, cell-based, FluxOR thallium flux, duplicate; activity increase over 3SD of controls, % at 10 µM; AID 2282, 2010; actives 43% (n = 1,200); shares compounds with KCNQ2 pot; parental CHO-K1 cells, FluxOR thallium flux fluorescence; zero = vehicle mean+3SD, 100% = vehicle-minus-blank window;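 active means signal rise of at least 3 SD above the untreated control mean, in both duplicate wells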;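 further: counter screen of KCNQ2 potentiator hits so any rise reflects channel-independent effects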
KCNQ1 sel pot – human KCNQ1 channel potentiation off-target, confirmation, selectivity assay for KCNQ2 potentiator project, cell-based, CHO, FluxOR thallium flux; shares compounds with KCNQ2 pot; CHO KCNQ1 stable, FluxOR thallium flux fluorescence; beyond 3SD, as % of vehicle-control signal; activation over 3SD threshold, % at 10 µM; actives 28% (n = 1,200);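 active means fluorescence ratio rise of at least 3 SD of vehicle wells above their mean, in both replicate wells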;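 further: 0% = vehicle mean plus 3 SD and 100% = vehicle minus unstimulated blank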
KCNQ2 pot conf – rat KCNQ2 channel potentiators, confirmation, cell-based, CHO, FluxOR thallium flux, duplicate. shares compounds with KCNQ2 pot. CHO-KCNQ2 cells, FluxOR thallium flux fluorescence. potentiation, less the hit threshold, % at 10 µM. actives 68% (n = 1,200);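 active means fluorescence ratio rising 3 SD or more over the vehicle control mean in both replicates, plus primary screen hit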;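 further: peak minus minimum thallium fluorescence divided by baseline after K/Tl stimulus; 0% = vehicle mean plus 3 SD and 100% = vehicle minus unstimulated blank difference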
Kir21 spec – mouse Kir2.1 channel activation off-target, confirmation, selectivity assay for KCNQ2 potentiator project, cell-based, HEK293, FluxOR thallium flux; shares compounds with KCNQ2 pot; HEK293 Kir2.1, FluxOR thallium flux fluorescence; activity over 3SD threshold, % at 10 µM; actives 2% (n = 1,200);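 active means fluorescence ratio rise of at least 3 SD above the vehicle-control mean, seen in both replicates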;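 further: 0% = vehicle mean plus 3 SD and 100% = vehicle minus no-stimulus blank window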
KCNQ2 W236L pot – potentiators of retigabine-insensitive KCNQ2 W236L, mechanism study for KCNQ2 potentiator project, cell-based, rat KCNQ2 W236L, CHO, automated patch clamp; shares compounds with KCNQ2 pot; automated patch clamp current; current increase over 3SD of negative controls (%), hits give high values, % at 25 µM; actives 10% (n = 940);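 active means current increase at least 3 SD of the untreated controls above them in both duplicate recordings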
Active calls of the source: *; i = inactive; / = no result given.

SMILES | KCNQ2 inh | KCNQ2 pot | Kir21 confirm | HEK293 Tl flux | others
CC(=O)/C(C#N)=C1\NC(=O)C(Cc2ccc(C)c(C)c2)S1 (stereo not given) | i | 7.2* | i | i | CHO-K1 ctr=3.5*;KCNQ1 sel pot=-20;KCNQ2 pot conf=-86;Kir21 spec=-29
NCC(O)COCCC12CC3CC(CC(C3)C1)C2 (stereo not given) | i | / | / | /
CC1=CC(=C2C=CC(=O)C=C2)C=C(C)N1C | i | / | / | /
CCc1nc(SCC(=O)NCCc2ccccc2)c2c(=O)n(C)c(=O)n(C)c2n1 | i | 0.86 | / | /
Cc1[nH]n(-c2ccccc2)c(=O)c1S(=O)(=O)c1ccccc1 | i | / | 28%* | i
O=C(NCCC(=O)N1CCC2(CC1)NCCc1[nH]cnc12)c1cccc(Br)c1 | i | 1.1 | / | /
Cc1ccccc1C(=O)N(CC(=O)Nc1sc(C)c(C)c1C(N)=O)C1CCCC1 | i | 2.8 | / | /
O=[N+]([O-])c1cc(Cl)ccc1N1CCCC1 | i | 0.43 | / | /
CC(C)CC(NC(=O)C1CCCCC1)C(=O)NC(C)c1ccccc1 (stereo not given) | i | 18* | i | i | CHO-K1 ctr=3.7*;KCNQ1 sel pot=-25;KCNQ2 pot conf=29*;Kir21 spec=-39;KCNQ2 W236L pot=i
CCOC(=O)c1cnc(SC)nc1Oc1cccc(NC(=O)c2cccc(Cl)c2Cl)c1 | i | / | / | /
O=Cc1ccc(OC(=O)c2cccnc2)cc1 | i | 0.54 | / | /
O=C(CNC(=O)c1cccc(F)c1)N/N=C/c1cccs1 | i | 1.3 | / | /
COc1ccc(C(C)=O)cc1CSc1nc2ccccc2c(=O)n1-c1ccccc1 | i | / | / | /
O=S(=O)(NNc1ccc(Cl)nn1)c1ccc(F)cc1 | i | 0.55 | / | /
O=C(O)COc1ccccc1/C=N/NC(=O)CSc1nc2ccccc2n1Cc1ccccc1Cl | i | 2.3 | i | 73%*
CC(C)CC(=O)N1CCN(C(=O)c2ccc(F)cc2)CC1 | i | 0.06 | / | /
CCn1cc(C(=O)NCCN(C)CCc2ccccc2)c(=O)c2cc(S(=O)(=O)N(C)C)ccc21 | i | 0.95 | / | /
Cc1ccc(NC(=S)NC(=O)c2sc3ccccc3c2Cl)c(C(=O)O)c1 | i | 14* | i | i | CHO-K1 ctr=2.0*;KCNQ1 sel pot=-15;KCNQ2 pot conf=29*;Kir21 spec=-20;KCNQ2 W236L pot=i
Cc1[nH]n(-c2ccccc2)c(=O)c1C(c1ccccc1[N+](=O)[O-])C(C#N)C#N (stereo not given) | i | / | / | /
CCOC(=O)c1cncc(C(=O)O)c1 | i | / | / | /
O=c1c2cc(Cl)ccc2nc(-c2ccc([N+](=O)[O-])cc2)n1O | i | 9.7* | i | 308%* | CHO-K1 ctr=-9;KCNQ1 sel pot=-18;KCNQ2 pot conf=42*;Kir21 spec=-25;KCNQ2 W236L pot=i
O=C(COc1ccccc1F)Nc1c2c(nn1-c1ccccc1)CS(=O)(=O)C2 | i | 1.4 | / | /
CCn1c(SCC(=O)N/N=C/C(C)=C\c2ccco2)nnc1-c1ccccc1 | i | 0.68 | / | /
CCN(CC)c1ccc(N=CN2CCOCC2)cc1 | i | 1.3 | / | /
CNS(=O)(=O)c1cccc(C(=O)OCC(=O)/C=C2/N(C)c3ccccc3C2(C)C)c1 | i | 1.3 | / | /
SMILES | KCNQ2 inh | KCNQ2 pot | Kir21 confirm | HEK293 Tl flux | others
Cc1ccc(C(C2C(=O)CC(C)(C)CC2=O)C2C(=O)CC(C)(C)CC2=O)s1 | i | 5.6* | i | i | CHO-K1 ctr=-1;KCNQ1 sel pot=-20;KCNQ2 pot conf=-31;Kir21 spec=-58
CC(NC(=O)c1ccccc1NC(=O)CN1CCc2ccccc2C1)c1ccccc1 (stereo not given) | i | / | / | /
CCOc1cc(CNn2cnnc2)cc(Br)c1OCC(=O)NC(C)(C)C | i | 0.87 | / | /
CCn1cnc2sc(C(=O)Nc3ccccc3OC)c(C)c2c1=O | i | / | / | /
c1ccc(-c2n[nH]c3c2CCC3)cc1 | i | / | / | /
Cc1onc(-c2ccccc2)c1C(=O)OCC(=O)Nc1ccc2c(c1)OCO2 | i | / | / | /
O=C(COc1c(Br)cc(Br)c2cccnc12)N1CCCCC1 | i | 4.6 | / | /
Cc1onc(-c2c(F)cccc2Cl)c1C(=O)OCC(=O)NC(N)=O | i | 0.29 | / | /
Oc1ccc(Br)cc1-c1n[nH]c(=S)n1Cc1ccccc1 | i | 11* | / | / | CHO-K1 ctr=-1;KCNQ1 sel pot=28*;KCNQ2 pot conf=26*;Kir21 spec=-86
Cc1cc(C)c2nc(N3CCC(C(=O)NCCCN4CC(C)CC(C)C4)CC3)sc2c1 (stereo not given) | -6.4* | -6.4 | 50%* | i
CCN(CCNCC(O)COc1ccccc1C(C)C)c1cccc(C)c1 (stereo not given) | i | / | 33%* | i
Cc1cc(C(F)(F)F)n(-c2ccc(N)cc2)n1 | i | / | / | /
Cc1ccc(C(=O)CC(=O)c2cc(Cl)ccc2O)cc1 | i | 6* | i | i | CHO-K1 ctr=-18;KCNQ1 sel pot=-30;KCNQ2 pot conf=27*;Kir21 spec=-39;KCNQ2 W236L pot=i
O=C(O)/C(=C\c1ccc(Br)cc1)NC(=O)c1cccs1 | i | / | / | /
CCOc1ccc(N2C(=O)Nc3ccc(Br)cc3C2(O)C(=O)NCCN(C)C)cc1 (stereo not given) | i | 2.2 | / | /
CN1CCC(=C(c2ccccc2)c2ccc(Br)cc2)CC1 | i | / | 38%* | i
Cn1c(N)c(C(=O)COC(=O)C2CC(=O)N(Cc3ccccc3)C2)c(=O)n(C)c1=O (stereo not given) | i | 0.23 | / | /
CCn1c(CCNC(=O)c2ccc(OC)cc2)nnc1SCc1ccc(Cl)c(Cl)c1 | i | / | 67%* | i
Oc1c(Br)cc(Br)cc1C=Nc1ccc2[nH]ncc2c1 | i | 14* | i | i | CHO-K1 ctr=11*;KCNQ1 sel pot=-22;KCNQ2 pot conf=20*;Kir21 spec=-34;KCNQ2 W236L pot=10%*
COc1cc(C(=O)OCC(=O)N2CCC(Cc3ccccc3)CC2)cc(OC)c1OC | i | 5.6* | i | 67%* | CHO-K1 ctr=-8;KCNQ1 sel pot=-14;KCNQ2 pot conf=35*;Kir21 spec=-50;KCNQ2 W236L pot=i
